{"source": "PubChem BioAssay (EPA / NIEHS)", "note": "Records with an inconclusive call do not appear. Activity calls are given as the source filed them. How the source made its calls: active means hit-call score of the fitted dose curve at least 0.9, where 1 is the maximum; inconclusive means response in the unintended direction; inactive means score below 0.9."}
{"biological_target": "Androgen receptor (Homo sapiens) (UniProt P10275)", "sequence (P10275 whole entry, looked up, the tested form may be a part)": "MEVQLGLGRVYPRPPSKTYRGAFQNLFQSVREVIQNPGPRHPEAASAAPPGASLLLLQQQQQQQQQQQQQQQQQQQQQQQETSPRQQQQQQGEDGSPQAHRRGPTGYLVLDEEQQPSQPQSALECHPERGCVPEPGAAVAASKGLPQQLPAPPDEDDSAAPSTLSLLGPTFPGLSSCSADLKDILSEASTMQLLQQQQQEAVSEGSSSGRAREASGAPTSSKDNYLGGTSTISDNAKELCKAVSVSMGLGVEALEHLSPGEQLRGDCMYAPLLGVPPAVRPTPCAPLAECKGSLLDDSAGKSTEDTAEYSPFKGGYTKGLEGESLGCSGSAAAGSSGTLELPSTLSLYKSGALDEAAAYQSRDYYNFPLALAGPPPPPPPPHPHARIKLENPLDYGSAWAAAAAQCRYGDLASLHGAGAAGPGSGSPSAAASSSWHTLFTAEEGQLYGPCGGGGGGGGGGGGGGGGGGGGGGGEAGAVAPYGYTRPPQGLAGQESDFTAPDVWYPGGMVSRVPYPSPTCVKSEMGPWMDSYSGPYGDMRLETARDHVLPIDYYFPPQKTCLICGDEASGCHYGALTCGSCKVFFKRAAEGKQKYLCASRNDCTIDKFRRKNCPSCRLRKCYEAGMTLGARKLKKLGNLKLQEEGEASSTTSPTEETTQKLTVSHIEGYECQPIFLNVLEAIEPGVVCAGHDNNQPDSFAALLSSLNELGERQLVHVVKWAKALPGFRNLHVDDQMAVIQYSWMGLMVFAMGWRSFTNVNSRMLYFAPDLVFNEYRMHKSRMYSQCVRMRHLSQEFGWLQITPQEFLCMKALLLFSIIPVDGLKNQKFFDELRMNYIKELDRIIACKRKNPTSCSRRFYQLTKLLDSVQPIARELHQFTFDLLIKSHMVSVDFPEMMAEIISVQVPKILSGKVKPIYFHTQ", "experiment": "ATG_AR_TRANS: Attagene TRANS-FACTORIAL HepG2 Assay for human Androgen Receptor (AR) (AID 2282973)", "settings": "HepG2 Attagene TRANS-FACTORIAL AR reporter transcription", "how_it_was_run": "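Transfected HepG2, 24 h treatment, chimeric NR-Gal4 driving GAL4-UAS reporters. mRNA induction by RT-PCR/capillary electrophoresis fluorescence; DMSO as negative control and baseline.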"}
{"smiles": "O=C(O)C=C(C(F)(F)F)C(F)(F)F", "outcome": "inactive"}
{"smiles": "FC(F)(F)N1C(F)(F)C(F)(F)OC(F)(F)C1(F)F", "outcome": "inactive"}
{"smiles": "Cc1cc(O)c(C(C)(C)C)cc1C(C)(C)C", "outcome": "inactive"}
{"smiles": "C=CC(=O)OCCCCCCCC(C)C", "outcome": "inactive"}
{"smiles": "O=S(=O)(OCCOC(F)(F)F)C(F)(F)F", "outcome": "inactive"}
{"smiles": "Brc1cc(Br)c(Oc2c(Br)cc(Br)c(Br)c2Br)cc1Br", "outcome": "inactive"}
{"smiles": "CC(C)c1ccc2c(c1)CC[C@H]1[C@](C)(CN)CCC[C@]21C", "outcome": "inactive"}
{"smiles": "COc1nccnc1CC(C)C", "outcome": "inactive"}
{"smiles": "C=C(C)C(=O)OCCOc1ccccc1", "outcome": "inactive"}
{"smiles": "COc1cc2c(c(OC)c1OC)-c1ccc(OC)c(=O)cc1[C@@H](NC(C)=O)CC2", "outcome": "inactive"}
{"smiles": "OC[C@H]1O[C@@H](O[C@H]2[C@H](O)[C@@H](O)[C@H](O)O[C@@H]2CO)[C@H](O)[C@@H](O)[C@H]1O", "outcome": "inactive"}
{"smiles": "FC(F)(F)C(F)(F)C(F)(F)N(C(F)(F)C(F)(F)C(F)(F)F)C(F)(F)C(F)(F)C(F)(F)F", "outcome": "inactive"}
{"smiles": "CCCCC[Si](OCC)(OCC)OCC", "outcome": "inactive"}
{"smiles": "O=C1CC2CC1C1CCCC21", "note": "(centres undefined)", "outcome": "inactive"}
{"smiles": "Cc1cc(NC(=O)C(=O)O)cc(C)c1Oc1ccc(O)c2c1CCC2", "outcome": "inactive"}
{"smiles": "COCCC(=O)OC", "outcome": "inactive"}
{"smiles": "CCCCCCc1ccc(N)cc1", "outcome": "inactive"}
{"smiles": "OCc1c[nH]c2ccccc12", "outcome": "inactive"}
{"smiles": "[Cl][Bi]([Cl])([c]1ccccc1)([c]1ccccc1)[c]1ccccc1", "outcome": "inactive"}
{"smiles": "CCC1(C)C(=O)N(Cl)C(=O)N1Cl", "note": "(centres undefined)", "outcome": "inactive"}
{"smiles": "CC(=O)O[C@@H]1C[C@@H]2CC[C@@]1(C)C2(C)C", "outcome": "inactive"}
{"smiles": "CC(CO)c1ccccc1", "note": "(centres undefined)", "outcome": "inactive"}
{"smiles": "CCN=c1cc2oc3cc(NCC)c(C)cc3c(-c3ccccc3C(=O)OCC)c-2cc1C", "outcome": "inactive"}
{"smiles": "N=C(N)C(F)(F)C(F)(F)C(F)(F)C(F)(F)C(F)(F)C(F)(F)C(F)(F)F", "outcome": "inactive"}
{"smiles": "CCCCC(CC)COC(=O)/C=C\\C(=O)OCC(CC)CCCC", "note": "(centres undefined)", "outcome": "inactive"}
{"smiles": "c1ccc(-c2ccccn2)nc1", "outcome": "inactive"}
{"smiles": "COC(=O)Cc1cccc2ccccc12", "outcome": "inactive"}
{"smiles": "Cc1cccc(C(=O)O)c1", "outcome": "inactive"}
{"smiles": "C[N+](C)(CCCNS(=O)(=O)CCC(F)(F)C(F)(F)C(F)(F)C(F)(F)C(F)(F)C(F)(F)F)CC(=O)[O-]", "outcome": "inactive"}
{"smiles": "OCc1ccccc1", "outcome": "inactive"}
{"smiles": "O=C(OC(=O)C(F)(F)C(F)(F)F)C(F)(F)C(F)(F)F", "outcome": "inactive"}
{"smiles": "Cc1cc(=O)[nH]c(C(C)C)n1", "outcome": "inactive"}
{"smiles": "COc1ccccc1OCC(O)CO", "note": "(centres undefined)", "outcome": "inactive"}
{"smiles": "FC(F)(F)C(F)(F)C(F)(F)Br", "outcome": "inactive"}
{"smiles": "CC(C)(C)c1cc(O)c(C(C)(C)C)cc1O", "outcome": "inactive"}
{"smiles": "CCc1c(Br)c(Br)c(Br)c(Br)c1Br", "outcome": "inactive"}
{"smiles": "COCc1c(C(C)C)nc(C(C)C)c(/C=C/[C@@H](O)C[C@@H](O)CC(=O)O)c1-c1ccc(F)cc1", "outcome": "inactive"}
{"smiles": "C=C(C)[C@@H]1CCC2=CCC[C@@H](C)[C@]2(C)C1", "outcome": "inactive"}
{"smiles": "c1ccc2cc(Nc3ccc(Nc4ccc5ccccc5c4)cc3)ccc2c1", "outcome": "inactive"}
